# Test results reported in PubChem BioAssay (NCATS).
# Results filed as inconclusive are left out. Entries that show only a call come without a potency. Calls of active or inactive are those of the source. Unless noted, calls follow the shape of the dose curve; as a rule, active = well fitted curve in the direction sought with a large enough effect; inconclusive = small, poorly fitted or top-dose-only effect, or another doubt; inactive = no such curve, though single readings can be large; an effect the other way counts as inactive or inconclusive.
# Key:
# [1] = system: Zika virus NS2B-NS3 protease; assay: Primary screen GU AMC qHTS for Zika virus inhibitors (AID 1347154); also: nearly all actives have a fitted effect of over 70% in size
# Outline: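 Unlinked Zika NS2B hydrophilic domain/NS3 protease domain noncovalent complex (25 nM final) in 10 mM Tris-HCl pH 8.0, 0.01% Tween 20, with AMC peptide substrate. Fluorescence (ex 340, em 450 nm) change over 15 min, room temperature; percent inhibition fitted to 4-parameter Hill equation.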
# [2] = target: Cytochrome P450 3A4 (Homo sapiens) (UniProt P08684); assay: qHTS Assay for Inhibitors and Substrates of Cytochrome P450 3A4 (AID 884); also: nearly all actives have a fitted effect of over 50% in size
# Outline: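 20 nM human CYP3A4 with 25 uM Luciferin-PPXE (at KM) in 200 mM KPO4, preincubated 10 min with compound; NADPH regeneration started a 60 min RT reaction. Luciferin detected by luminescence, normalized to 57 uM ketoconazole as full inhibition.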
# [3] = Confirmation and Secondary Assay for Modulators of Hemoglobin Beta Chain Splicing at IVS2 654 locus (AID 910);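 also: per-well total GFP intensity by laser scanning cytometry after 2-day treatment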
# Outline: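 HeLa cells stably carrying EGFP interrupted by mutant beta-globin IVS2-654 intron (CMV-driven) were treated with compound for 2 days at 37C; corrected splicing was scored as total peak GFP intensity per well (488 nm excitation, 500-520 nm emission).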
# [4] = Confirmation and Secondary Assay for Modulators of Hemoglobin Beta Chain Splicing at IVS2 705 locus (AID 930);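 also: HeLa cells stably expressing the EGFP-705 splicing reporter; GFP fluorescence per well restored by corrected splicing of the IVS2-705 intron in EGFP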
# Outline: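 Assay measures total GFP intensity per well in HeLa EGFP-705 cells after 2 days with compound; mis-splicing normally truncates EGFP, so fluorescence indicates corrected splicing.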
# [5] = qHTS Assay for Lipid Storage Modulators (AID 1519; calls by dose curve); details: Drosophila S3 cells, BODIPY lipid droplet/cell ratio, laser cytometry, cells loaded with oleic acid
# Outline: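 Cells seeded at 5,000 per well were treated with compounds over a concentration series and loaded with oleic acid (400 uM, as added). Lipid droplet fluorescence (488 nm excitation, 500-530 nm channel) was read by laser-scanning cytometry and normalized to 20 uM Triacsin C.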
# [6] = target: Ubiquitin carboxyl-terminal hydrolase 1 (Homo sapiens) (UniProt O94782); assay: Inhibitors of USP1/UAF1: Pilot qHTS (AID 504865); also: potency is read from the fitted curve at half-maximal effect; nearly all actives have a fitted effect of over 35% in size
# Outline: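 USP1/UAF1 complex (1nM) preincubated with compound 15 min at room temperature, then Ub-Rho substrate (150nM final) added. Fluorescence read kinetically at 480/540 nm, 6 reads every 60 seconds. Buffer: 50mM HEPES pH 7.8, 0.5mM EDTA, 0.1 mg/ml BSA, 1mM TCEP, 0.01% Tween-20.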
# [7] = system: Zika virus NS2B-NS3 protease (unlinked complex); assay: Confirmatory screen GU AMC qHTS for Zika virus inhibitors (AID 1347153);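 also: enzyme at 25 nM with substrate at 10 µM below its Km of 18.3 µM; potency is read from the fitted curve at half-maximal effect; nearly all actives have a fitted effect of over 70% in size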
# Outline: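 Noncovalent NS2B hydrophilic domain/NS3 protease complex (25 nM) in 10 mM Tris-HCl pH 8.0, 0.01% Tween 20 was preincubated 15 min at room temperature with compounds. Then 10 µM AMC substrate (Km 18.3 µM) was added; fluorescence was read over 15 min and fitted to a 4-parameter Hill equation.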
# [8] = Confirmatory screen NINDS Rhodamine qHTS for Zika virus inhibitors (AID 1347161); also: potency is read from the fitted curve at half-maximal effect; nearly all actives have a fitted effect of over 60% in size
# Outline: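 qHTS dose-response: 25 nM linked protease, pH 8.0 Tris/Tween buffer, cpd titration, 15 min RT preinc, 1.5 microM Rhod110 peptide, 15 min reaction (~15% conversion), Ex480/Em540; 4-parameter Hill fit.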
# [9] = system: Zika virus NS2B-NS3 protease (linked); assay: 384 well plate NINDS AMC confirmatory qHTS for Zika virus inhibitors (AID 1347163); also: potency is read from the fitted curve at half-maximal effect; nearly all actives have a fitted effect of over 50% in size
# Outline: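 Linked protease 5/30/60 nM final; cpds up to 1 mM final, ~15 min preinc. Substrate Ac-VKTGKR-AMC 30 microM final. RT, dark, 25 min; FI ex 355/em 460; normalized to no-enzyme/no-inhibitor ctrls.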
# [10] = system: Zika virus NS2B-NS3 protease (linked construct); assay: 384 well plate NINDS Rhodamine confirmatory qHTS for Zika virus inhibitors (AID 1347164);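 also: fluorescence from protease cleavage of Ac-LKRR-rhodamine 110 substrate; potency is read from the fitted curve at half-maximal effect; nearly all actives have a fitted effect of over 65% in size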
# Outline: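 Linked protease at a final 5 nM, 30 nM or 60 nM was preincubated ~15 min with compounds, then given 10 microM Ac-LKRR-Rhodamine 110. Fluorescence (ex 485/em 538 nm) after 25 min in the dark at room temperature.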
# [11] = Vero cells viability qHTS for Zika virus inhibitors (AID 1347167)
# Outline: (§1)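 Counter-screen for cytotoxicity of hits from NS2B-NS3 protease qHTS. Overnight-attached cells (2.5 x 10^5 cells/mL, DMEM/4% FBS) were dosed in titration, incubated 24 to 48 hours, then assayed by CellTiter Glo.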
# [12] = HepG2 cells viability qHTS for Zika virus inhibitors (AID 1347168)
# Outline: as §1
# [13] = Primary qHTS for small molecule stabilizers of the endoplasmic reticulum resident proteome: Secreted ER Calcium Modulated Protein (SERCaMP) assay (AID 1508630)
# Outline: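 GLuc-SERCaMP-expressing SH-SY5Y cells, pretreated 16 h with compound, are challenged with thapsigargin to empty ER calcium stores; after 4 h, coelenterazine is added directly to the medium and luminescence is imaged.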
# [14] = target: Rap guanine nucleotide exchange factor 3 (Homo sapiens) (UniProt O95398); assay: Confirmatory qHTS for antagonist of cAMP-regulated guanine nucleotide exchange factor 3 (EPAC1) (AID 1645880); also: potency is read from the fitted curve at half-maximal effect; nearly all actives have a fitted effect of over 55% in size
# Outline: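 Nucleotide exchange uses 100 nM EPAC1, 250 nM RAP1B-BODIPY-GDP and 50 uM GDP, with compounds in a concentration-titration series. After 5 min at room temperature, fluorescence (480 nm ex/540 nm em) is read every 5 min for 30 min. Data are normalized to control ATA and DMSO.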
# [15] = target: Rap guanine nucleotide exchange factor 3 (Homo sapiens) (UniProt O95398); assay: Confirmatory qHTS for agonist of cAMP-regulated guanine nucleotide exchange factor 3 (EPAC1) (AID 1645881);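 also: EPAC1 catalysed release of BODIPY-GDP from Rap1B seen as fluorescence loss; nearly all actives have a fitted effect of over 75% in size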
# [16] = target: Rap guanine nucleotide exchange factor 4 (Homo sapiens) (UniProt Q8WZA2); assay: Confirmatory qHTS for agonist of cAMP-regulated guanine nucleotide exchange factor 4 (EPAC2) (AID 1645884);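 also: nucleotide exchange releases bodipy-GDP from Rap1 and this lowers its fluorescence; nearly all actives have a fitted effect of over 65% in size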
# [17] = target: Rap guanine nucleotide exchange factor 4 (Homo sapiens) (UniProt Q8WZA2); assay: Confirmatory qHTS for antagonist of cAMP-regulated guanine nucleotide exchange factor 4 (EPAC2) (AID 1645885); also: nearly all actives have a fitted effect of over 25% in size
# [18] = qHTS to identify inhibitors of the type 1 interferon - major histocompatibility complex class I in skeletal muscle: primary screen against the NCATS Mechanism Interrogation Plate v5.0 (MIPE) Libary (AID 1347411); also: nearly all actives have a fitted effect of over 65% in size
# Outline: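 Cells were genome-edited human myoblasts carrying a HiBit tag on endogenous HLA-B. They were treated with IFN-beta (4.0 ng/ml) and titrated compounds (top 46 uM) for 24 hrs before lytic HiBiT detection.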
# [19] = NCATS anti-infectives library activity on HEK293 viability as a counter-qHTS vs the C. elegans viability qHTS (AID 1745854);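 also: HEK293 cells exposed to compounds for 24 hr before the viability read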
# Outline: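 Cytotoxicity in human HEK293 cells is measured by ATP-dependent CellTiter-Glo luminescence following a 24 hr incubation with titrated library compounds at 37C. Top final concentration is 41.7 uM.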
# [20] = target: Glutathione peroxidase 1 (Homo sapiens) (UniProt P07203); assay: Primary qHTS Assay for Inhibitors of Recombinant Selenoprotein Glutathione Peroxidase 1 (GPX1) (AID 1845191); also: nearly all actives have a fitted effect of over 65% in size
# Outline: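 Recombinant GPX1 (10 nM final) was preincubated with compound for 30 min at room temperature, then reacted with 1 mM GSH, 0.5 mM CHP, 0.5 mM NADPH and 100 nM glutathione reductase; NADPH fluorescence (340/450 nm) was read at 0 and 15 min.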
# [21] = target: Phospholipid hydroperoxide glutathione peroxidase GPX4 (Homo sapiens) (UniProt P36969); assay: Primary qHTS Assay for Inhibitors of Recombinant Selenoprotein Glutathione Peroxidase 4 (GPX4) (AID 1845192); details: outcome: dose series up to 50 µM unless noted; also: nearly all actives have a fitted effect of over 65% in size
# Outline: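 GR-coupled readout: 100 nM GR, 1 mM GSH, 0.5 mM NADPH; NADPH fluorescence (ex 340/em 450 nm) read at t=0 and after 15 min RT. GPX4 200 nM, preincubated 30 min with compound; substrate 0.5 mM CHP.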
# [22] = qHTS drug screen for cell cycle checkpoint inhibitors in PARPi-resistant BRCA-mutant ovarian cancer cell lines. (AID 1963452; calls by dose curve); details: PEO1/OlaR viability, CellTiter-Glo luminescence, 96 h, stronger effect = lower value
# Outline: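 PEO1, PEO4 and PEO1/OlaR ovarian cancer cells, 600 per well, exposed 96 h at 37C to a dilution series. Viability read by CellTiter-Glo luminescence, normalized to DMSO and empty wells; activity summarized as Z-AUC.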
# Sequence of Rap guanine nucleotide exchange factor 3 (Homo sapiens) (O95398 whole entry, looked up): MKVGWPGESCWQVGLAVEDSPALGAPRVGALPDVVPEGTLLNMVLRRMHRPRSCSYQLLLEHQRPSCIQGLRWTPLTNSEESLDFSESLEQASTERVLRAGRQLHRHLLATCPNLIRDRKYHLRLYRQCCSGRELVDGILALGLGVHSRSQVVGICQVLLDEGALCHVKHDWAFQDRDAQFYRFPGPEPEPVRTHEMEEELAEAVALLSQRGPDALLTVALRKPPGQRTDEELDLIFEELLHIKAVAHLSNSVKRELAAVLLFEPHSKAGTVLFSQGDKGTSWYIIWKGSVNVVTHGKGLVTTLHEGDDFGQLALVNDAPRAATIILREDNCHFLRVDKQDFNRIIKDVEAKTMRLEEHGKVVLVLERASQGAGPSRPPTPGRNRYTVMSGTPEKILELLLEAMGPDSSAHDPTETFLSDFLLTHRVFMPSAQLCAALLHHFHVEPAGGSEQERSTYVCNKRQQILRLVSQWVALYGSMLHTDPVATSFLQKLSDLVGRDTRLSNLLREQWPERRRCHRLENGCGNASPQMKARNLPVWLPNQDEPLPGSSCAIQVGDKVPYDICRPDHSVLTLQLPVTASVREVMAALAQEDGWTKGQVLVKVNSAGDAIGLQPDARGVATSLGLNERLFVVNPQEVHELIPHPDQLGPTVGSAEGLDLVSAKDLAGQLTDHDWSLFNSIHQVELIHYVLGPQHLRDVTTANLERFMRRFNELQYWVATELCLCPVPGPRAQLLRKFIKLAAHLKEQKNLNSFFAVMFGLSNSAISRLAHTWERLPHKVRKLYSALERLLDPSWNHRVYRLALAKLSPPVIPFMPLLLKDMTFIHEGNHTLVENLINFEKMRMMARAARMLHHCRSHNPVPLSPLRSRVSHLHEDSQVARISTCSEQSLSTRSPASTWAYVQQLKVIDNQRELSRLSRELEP
# Sequence of Rap guanine nucleotide exchange factor 4 (Homo sapiens) (Q8WZA2 whole entry, looked up): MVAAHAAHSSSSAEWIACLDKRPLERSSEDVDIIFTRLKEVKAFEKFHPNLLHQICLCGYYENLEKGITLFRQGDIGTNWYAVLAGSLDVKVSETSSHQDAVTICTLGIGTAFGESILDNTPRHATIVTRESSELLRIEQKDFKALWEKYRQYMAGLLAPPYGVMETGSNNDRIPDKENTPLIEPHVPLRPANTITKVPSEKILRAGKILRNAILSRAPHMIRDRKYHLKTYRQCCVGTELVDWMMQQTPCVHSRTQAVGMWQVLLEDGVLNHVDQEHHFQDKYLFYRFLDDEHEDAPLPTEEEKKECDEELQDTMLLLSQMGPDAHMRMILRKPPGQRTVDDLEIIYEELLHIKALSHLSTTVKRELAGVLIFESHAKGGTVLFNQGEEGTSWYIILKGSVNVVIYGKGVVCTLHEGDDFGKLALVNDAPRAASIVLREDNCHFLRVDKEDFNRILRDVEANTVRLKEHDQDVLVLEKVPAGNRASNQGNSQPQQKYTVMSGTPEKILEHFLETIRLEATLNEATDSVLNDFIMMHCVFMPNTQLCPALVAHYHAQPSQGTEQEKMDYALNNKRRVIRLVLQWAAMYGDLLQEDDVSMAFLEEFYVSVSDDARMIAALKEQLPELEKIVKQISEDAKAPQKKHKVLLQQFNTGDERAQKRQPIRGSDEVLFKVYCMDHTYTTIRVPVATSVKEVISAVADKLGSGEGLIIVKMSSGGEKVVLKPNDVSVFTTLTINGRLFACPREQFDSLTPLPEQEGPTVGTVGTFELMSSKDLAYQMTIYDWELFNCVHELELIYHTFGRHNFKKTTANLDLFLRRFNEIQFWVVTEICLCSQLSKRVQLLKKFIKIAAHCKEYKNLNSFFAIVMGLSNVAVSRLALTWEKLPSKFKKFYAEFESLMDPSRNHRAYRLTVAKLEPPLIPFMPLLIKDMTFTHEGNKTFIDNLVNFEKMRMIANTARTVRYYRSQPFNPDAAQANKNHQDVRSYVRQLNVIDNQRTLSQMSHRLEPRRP
# Sequence of Cytochrome P450 3A4 (Homo sapiens) (P08684 whole entry, looked up): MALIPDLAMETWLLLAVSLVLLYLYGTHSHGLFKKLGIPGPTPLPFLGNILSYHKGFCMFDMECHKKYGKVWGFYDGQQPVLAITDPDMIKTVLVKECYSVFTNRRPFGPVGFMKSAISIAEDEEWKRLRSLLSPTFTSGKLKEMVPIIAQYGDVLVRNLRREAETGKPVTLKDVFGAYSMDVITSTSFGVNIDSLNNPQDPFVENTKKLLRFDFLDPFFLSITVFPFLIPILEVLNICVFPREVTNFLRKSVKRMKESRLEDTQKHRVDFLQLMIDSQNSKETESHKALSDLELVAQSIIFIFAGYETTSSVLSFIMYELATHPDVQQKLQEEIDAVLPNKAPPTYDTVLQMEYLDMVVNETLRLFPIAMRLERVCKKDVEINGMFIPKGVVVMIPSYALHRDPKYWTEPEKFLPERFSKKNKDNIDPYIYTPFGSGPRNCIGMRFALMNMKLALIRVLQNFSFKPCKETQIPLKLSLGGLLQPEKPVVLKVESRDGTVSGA
# Sequence of Phospholipid hydroperoxide glutathione peroxidase GPX4 (Homo sapiens) (P36969 whole entry, looked up): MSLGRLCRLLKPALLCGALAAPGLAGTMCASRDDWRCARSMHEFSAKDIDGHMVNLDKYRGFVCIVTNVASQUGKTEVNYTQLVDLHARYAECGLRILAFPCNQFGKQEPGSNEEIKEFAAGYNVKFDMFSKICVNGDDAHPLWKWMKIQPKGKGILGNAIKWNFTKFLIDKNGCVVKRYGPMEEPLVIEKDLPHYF
# Sequence of Glutathione peroxidase 1 (Homo sapiens) (P07203 whole entry, looked up): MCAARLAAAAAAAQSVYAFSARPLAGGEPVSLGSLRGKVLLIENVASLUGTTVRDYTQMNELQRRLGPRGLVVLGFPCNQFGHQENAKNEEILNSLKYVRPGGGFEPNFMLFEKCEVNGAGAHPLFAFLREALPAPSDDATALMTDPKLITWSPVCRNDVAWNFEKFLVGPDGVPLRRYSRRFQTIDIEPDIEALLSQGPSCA
# Sequence of Ubiquitin carboxyl-terminal hydrolase 1 (Homo sapiens) (O94782 whole entry, looked up): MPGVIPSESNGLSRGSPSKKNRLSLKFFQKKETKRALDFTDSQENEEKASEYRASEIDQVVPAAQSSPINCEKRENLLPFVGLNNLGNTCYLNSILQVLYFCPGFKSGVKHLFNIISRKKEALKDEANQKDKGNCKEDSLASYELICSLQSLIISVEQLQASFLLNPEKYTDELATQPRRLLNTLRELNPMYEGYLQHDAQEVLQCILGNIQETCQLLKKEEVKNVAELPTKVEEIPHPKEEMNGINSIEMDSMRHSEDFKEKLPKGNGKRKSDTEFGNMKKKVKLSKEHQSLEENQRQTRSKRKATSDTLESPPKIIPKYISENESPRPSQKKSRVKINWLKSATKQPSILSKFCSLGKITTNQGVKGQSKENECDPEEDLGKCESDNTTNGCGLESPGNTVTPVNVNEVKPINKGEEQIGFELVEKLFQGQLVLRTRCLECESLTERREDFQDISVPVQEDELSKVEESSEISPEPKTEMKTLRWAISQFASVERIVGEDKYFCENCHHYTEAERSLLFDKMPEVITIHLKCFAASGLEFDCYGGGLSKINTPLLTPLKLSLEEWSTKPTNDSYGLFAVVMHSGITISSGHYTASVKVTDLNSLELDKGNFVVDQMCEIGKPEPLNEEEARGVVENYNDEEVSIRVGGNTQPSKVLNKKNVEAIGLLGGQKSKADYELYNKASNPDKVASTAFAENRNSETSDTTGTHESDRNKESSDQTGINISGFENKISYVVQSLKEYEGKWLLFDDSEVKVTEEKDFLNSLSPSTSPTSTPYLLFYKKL
compound,measurement,setting,value
O=C(O)CCC/C=C\C[C@@H]1C(/C=C/[C@@H](O)COc2cccc(C(F)(F)F)c2)[C@@H](O)C[C@@H]1O (stereo partly specified),"activity change, negative = inhibition",[1],0.372% [at 6.83 µM] (inactive)
COc1ccccc1N1CCN(CC2CN3C(=O)N(C)c4ccccc4C3=N2)CC1 (stereo unspecified),Potency,[1],inactive
C=CC1CN2CCC1C[C@H]2C(O)c1ccnc2ccc(OC)cc12 (stereo partly specified),Potency,[1],inactive
O=C(C1CCCCC1)N(CCN1CCN(c2ccccc2CO)CC1)c1ccccn1,Potency,[1],inactive
C/C=C1/C(=O)C[C@@H]2[C@H]3CCC4=CC(=O)CC[C@]4(C)[C@@H]3CC[C@]12C,Potency,[1],inactive
CC(C)=CCCC1(C)C=Cc2c(O)c3c(c(CC=C(C)C)c2O1)OC12C(=CCCC1C(C)(C)O[C@@]2(C/C=C(\C)C(=O)O)C(=O)O)C3=O (stereo partly specified),Potency,[2],inactive
same,outcome,[3],inactive
same,outcome,[4],inactive
same,"activity change, negative = inhibition",[5]; at 57.5 µM (top of the series),7.82% (inactive)
same,max response,[5]; measured here: cell count channel max response,0.914%
same,max response,[5]; measured here: lipid channel max response,7.86%
same,Potency,[6],79.4 µM (active)
same,Potency,[7],19.2 µM (active)
same,Potency,[8],1.39 µM (active)
same,Potency,[9],158 µM (active)
same,Potency,[10],22.4 µM (active)
same,Potency,[11],inactive
same,Potency,[12],inactive
same,Potency,[13],inactive
same,Potency,[14],55.9 µM (active)
same,outcome,[15],inactive
same,outcome,[16],inactive
same,Potency,[17],inactive
O=C(O)C1CC(CCCP(=O)(O)O)CCN1 (stereo unspecified),Potency,[1],inactive
O=C(O)c1cc(N(Cc2ccccc2O)Cc2cc(O)ccc2O)ccc1O,Potency,[1],inactive
O=c1ccn([C@@H]2O[C@H](COP(=O)(O)O)[C@@H](O)[C@H]2O)c(=O)[nH]1,Potency,[1],inactive
CCOC(=O)C1OC1C(=O)NC(CC(C)C)C(=O)NCCC(C)C (stereo unspecified),Potency,[1],inactive
CCCC[C@@H](C=O)NC(=O)[C@H](CC(C)C)NC(=O)OCc1ccccc1,Potency,[1],inactive
same,Potency,[18],inactive
same,Potency,[13],inactive
same,outcome,[19],inactive
same,Potency,[20],inactive
same,Potency,[21],inactive
same,Z-AUC,[22],1.25 (inactive)
same,Z-AUC,[22]; measured here: PEO1 parental Z-AUC,0.731
same,Z-AUC,[22]; measured here: PEO4 Z-AUC,0.856
